Assay outcomes from PubChem.
ssDAF12 agonist – S. stercoralis DAF-12 nuclear receptor activators, primary screen, cell-based, luminescence, HEK293, GRIP1 co-expression, lit1-tk-luc; AID 652126, 2013; HEK293 ssDAF-12/GRIP1 lit1-tk-luc reporter; % of 3 µM dafachronic acid response; Nuclear hormone receptor DAF-12 (Strongyloides stercoralis); activation, % at 6.8 µM; 370,000 compounds, 1% hits;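 active = activation above the mean over all tested compounds plus 3 SD, cut at about 0.9% in these data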
hgDAF-12 ag – H. glycines DAF-12 receptor agonists, primary screen, cell-based, luminescence, HEK293, GAL4 fusion, UAS-luciferase; activation, % at 6.8 µM; 370,000 compounds, 1.8% hits; Nuclear hormone receptor DAF-12 (Heterodera glycines), GAL4 fusion; HEK293 GAL4-hgDAF12 UAS-luciferase reporter, agonist luminescence; normalized to butyrate control;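 active = activation above a cutoff set at the mean of all screened compounds plus 3 SD, cut at about 10% in these data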
DAX1 inh-1 – DAX1 (NR0B1) inhibitors, primary screen, cell-based, HEK293, Gal4-DAX1, luciferase luminescence; Nuclear receptor subfamily 0 group B member 1 (Homo sapiens), P51843; HEK293 Gal4-DAX1 luciferase reporter; inhibition, % at 6.75 µM; 340,000 compounds, 0.99% hits; AID 504766, 2011;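 active = inhibition above the mean over all tested compounds plus 3 SD, cut at about 4.2% in these data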;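 note: inhibition shows as a rise in luminescence from relieved DAX1 repression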
Target sequence (P51843 207-470 limits assumed): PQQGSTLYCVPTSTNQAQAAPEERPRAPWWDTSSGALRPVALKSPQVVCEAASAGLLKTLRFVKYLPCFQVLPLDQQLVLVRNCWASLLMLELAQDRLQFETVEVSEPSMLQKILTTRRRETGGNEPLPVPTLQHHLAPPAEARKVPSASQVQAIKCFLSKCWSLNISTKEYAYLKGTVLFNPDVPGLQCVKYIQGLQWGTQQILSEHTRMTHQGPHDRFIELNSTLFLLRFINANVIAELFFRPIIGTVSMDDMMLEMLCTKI
GAA850 FXN act – FXN promoter activators, primary screen, cell-based, luciferase luminescence, HEK293 lucGAA850; HEK293 lucGAA850 FXN promoter luciferase reporter, 24 h; percent of 10 µM SAHA response; activation, % at 6 µM; 360,000 compounds, 0.56% hits; AID 540364, 2011;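 active = activation above the average of all compounds screened plus 3 SD, cutoff fixed separately per campaign, cut at about 7.5% in these data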
DAX1 inh-2 – DAX1 (NR0B1) inhibitors on StAR promoter, primary screen, cell-based, luminescence, SF-1 (NR5A1), full-length DAX-1; HEK293T StAR-luciferase reporter, SF-1/DAX-1 repression relief; inhibition, % at 6.8 µM; 370,000 compounds, 1.1% hits; AID 652010, 2013;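 active = inhibition above the mean over all tested compounds plus 3 SD, cut at about 3.6% in these data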;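 note: higher inhibition means more luminescence from relief of DAX-1 repression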
hcDAF12 agonist – H. contortus DAF-12 nuclear receptor activators, primary screen, cell-based, luminescence, HEK293, lit1-tk-luc reporter | HEK293 hcDAF-12 lit1-tk-luc reporter; 0% DMSO, 100% Δ7-dafachronic acid | activation, % at 6.8 µM | 370,000 compounds, 1.4% hits;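 active = activation above the mean of all tested compounds plus 3 SD, cut at about 5.5% in these data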
hgDAF12 conf – H. glycines DAF-12 receptor agonists, confirmation, cell-based, luminescence, HEK293, GAL4-LBD fusion. HEK293 GAL4-hgDAF12 luciferase reporter, agonist mode; percent of butyrate response. activation, % at 6.8 µM. shares compounds with hgDAF-12 ag. 3,300 compounds, 80% hits. AID 743050, 2013;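 active = mean activation over triplicate wells above the hit cutoff derived from the earlier primary screen, cut at about 11% in these data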
LXR ag 2 – LXR agonists, Gal4 luciferase reporter, confirmation, counter-screen for hgDAF-12 agonist project, cell-based, luminescence, HEK293, H. glycines campaign. shares compounds with hgDAF-12 ag. 24 h. activation, % at 6.8 µM. 3,300 tested, under 10 active. AID 743051, 2013;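 active = mean activation of the triplicate above a set limit carried over from the primary screen, none filed active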
Of the large screens only hits and unclear results are named; the others gave an inactive call (follow-up assays come after a bar, where shown). The list is not random: actives were taken first. Their share in the collection is about 4.5%.

COc1ccc(-c2cc(C(=O)NCc3ccccc3)no2)cc1OC	hgDAF-12 ag 20 | hgDAF12 conf inactive | LXR ag 2 inactive
Cc1cc(/C=C2\SC(=S)NC2=O)c(C)n1-c1ccc(O)cc1	hgDAF-12 ag 14 | hgDAF12 conf inactive | LXR ag 2 inactive
COc1ccc(C2=Nn3c(nnc3C3CCCCC3)SC2)cc1	none (no result: DAX1 inh-1, GAA850 FXN act)
O=C(COC(=O)c1c(F)cccc1Cl)NC1CCCC1	none
CCCCc1nc2cc(C(=O)N3CCCCC3CC(=O)OCC)ccc2o1 (stereo not given)	none
O=[N+]([O-])c1ccc(Cn2ccc3ccc(-c4ccc5ccn(Cc6ccccc6)c5c4)cc32)cc1	none (no result: DAX1 inh-1, GAA850 FXN act)
O=c1[nH]c(CSc2ccccn2)nc2ccccc12	hgDAF-12 ag 18, DAX1 inh-2 3.6 | hgDAF12 conf 14 | LXR ag 2 inactive
CCCc1cc(C(=O)Nc2ccc(C(C)=O)cc2)no1	none
O=C(Nc1nccs1)c1cn2ccccc2n1	hgDAF-12 ag 15, hcDAF12 agonist 5.8 | hgDAF12 conf 14 | LXR ag 2 inactive
COc1cccc(N/C=C/C(=O)c2ccc(OC)c(OC)c2)c1	none
CCCNC(=O)C1CC(=O)N(c2ccc(OCc3ccc(Cl)cc3)cc2)C1 (stereo not given)	hgDAF-12 ag 15 | hgDAF12 conf 16 | LXR ag 2 inactive
O=C(Nc1ccc(C(=O)O)cc1)/C(=C\c1ccco1)NC(=O)c1ccco1	none
Nc1ncnc2c1ncn2[C@@H]1O[C@H](CO)C[C@H]1O	none
O=S1(=O)C=CCN1Cc1cn(Cc2ccc(F)cc2)nn1	none (no result: DAX1 inh-1, GAA850 FXN act)
COc1ccc(C=NNC(=O)CCCC(=O)NN=Cc2ccc(OC)c(OC)c2)cc1OC	none
O=C(NNC(=O)c1cccs1)c1ccc(Cl)nc1	none
O=C(N/N=C/C(Br)=C/c1ccccc1)C(O)c1ccccc1 (stereo not given)	none
COc1cccc(-c2cn3nc(C)c(C)nc3n2)c1	hgDAF-12 ag 15 | hgDAF12 conf 14 | LXR ag 2 inactive
CN(C)c1ccc(C(C#N)c2ccccc2)nn1 (stereo not given)	ssDAF12 agonist 2.1, hgDAF-12 ag 21, hcDAF12 agonist 6.1 | hgDAF12 conf inactive | LXR ag 2 inactive
O=C(Nc1ccc2[nH]c(=S)sc2c1)c1ccccc1	hgDAF-12 ag 14, DAX1 inh-2 3.7 | hgDAF12 conf 12 | LXR ag 2 inactive
Cc1ccc2oc(-c3ccco3)cc(=O)c2c1	hgDAF-12 ag 14 | hgDAF12 conf 17 | LXR ag 2 inactive
C/C(=N\NC(=O)c1ccc(C)cc1C)c1ccc(-n2ccnc2)cc1	hgDAF-12 ag 14 | hgDAF12 conf inactive | LXR ag 2 inactive
O=C(/C=C/c1ccc(S(=O)(=O)N2CCOCC2)cc1)NC(=S)Nc1ccc(N2CCOCC2)cc1	none
COc1ccc(-n2c(COc3ccc(Cl)cc3)nnc2SCc2nc3ccccc3[nH]2)cc1	none (no result: DAX1 inh-1, GAA850 FXN act)
COc1ccc(CN2CN3Cc4ccccc4C3CS2(=O)=O)cc1 (stereo not given)	none (no result: DAX1 inh-1, GAA850 FXN act)
O=C(Nc1ccc(F)c(Cl)c1)c1cc(C2CCCN(C(=O)C3CC3)C2)on1 (stereo not given)	hgDAF-12 ag 15, DAX1 inh-2 4.4 (no result: DAX1 inh-1) | hgDAF12 conf inactive | LXR ag 2 inactive
COc1ccc(-n2cc(-c3ccccc3)nc2SC)cc1	hgDAF-12 ag 15 | hgDAF12 conf 11 | LXR ag 2 inactive
O=C(CN(C(=O)CNS(=O)(=O)c1ccccc1)c1ccc2c(c1)OCCO2)NCc1ccco1	hgDAF-12 ag 15 | hgDAF12 conf inactive | LXR ag 2 inactive
S=C(NCCc1ccc(Cl)cc1)NC1CC1	hgDAF-12 ag 16 | hgDAF12 conf inactive | LXR ag 2 inactive
O=C(NC1CCCCN(Cc2ccc(Cl)cc2)C1=O)c1ccc(COc2ccccc2)cc1 (stereo not given)	none (no result: DAX1 inh-1, GAA850 FXN act)
Cc1nc2c(ccc3nc(NC(=O)C4CC4)sc32)s1	hgDAF-12 ag 15 | hgDAF12 conf 12 | LXR ag 2 inactive
CCCCN1CCc2c([nH]c3ccc(C)cc23)C1=O	hgDAF-12 ag 15, DAX1 inh-2 3.9 | hgDAF12 conf inactive | LXR ag 2 inactive
Fc1ccc(-c2csc(-c3cccnc3)n2)cc1F	none
O=C(c1cccs1)N1CCc2ccccc21	none
O=C(NS(=O)(=O)c1ccccc1[N+](=O)[O-])[C@H]1O[C@@H](n2ccc(=O)[nH]c2=O)[C@H](O)[C@@H]1O	hgDAF-12 ag 15 (no result: DAX1 inh-1, GAA850 FXN act) | hgDAF12 conf inactive | LXR ag 2 inactive
COc1ccc(/C=C2\SC(=O)N(CCCC(=O)Nc3ccc(C(=O)O)cc3)C2=O)cc1	none
O=C(N/N=C/c1ccco1)c1cc(-c2ccc3ccccc3c2)n[nH]1	hgDAF-12 ag 15 | hgDAF12 conf inactive | LXR ag 2 inactive
C/C(=N\Nc1nncc2ccccc12)c1ccc(OCC(=O)N(C)C)cc1	hgDAF-12 ag 16 | hgDAF12 conf inactive | LXR ag 2 inactive
COc1ccc(-c2csc3nc(-c4cccnc4)nc(Cl)c23)cc1OC	none
N#C/C(=C\c1ccccn1)c1nc2ccccc2s1	none
COc1ccc(NC(=O)c2csc3c2CCCC3)cc1	none (no result: ssDAF12 agonist, hgDAF-12 ag, DAX1 inh-2, hcDAF12 agonist)
O=C(NCCOc1ccccc1F)C1CC(=O)N(Cc2ccccc2)C1 (stereo not given)	none
O=c1/c(=C\c2ccc3c(c2)OCO3)sc2n1CCCN=2	hgDAF-12 ag 19, DAX1 inh-1 4.6 | hgDAF12 conf 14 | LXR ag 2 inactive
O=C(COC(=O)c1cccnc1)c1ccc(Cl)c(Cl)c1	none
Cc1cc(NC(=O)CSc2nc3c(cc2C#N)CCC3)no1	hgDAF-12 ag 13, DAX1 inh-1 4.7 | hgDAF12 conf 15 | LXR ag 2 inactive
